WT yeast gro inh: growth inhibition of WT yeast, mitochondrial fusion screen; mitochondrial fusion phenotypic screen, WT strain; 190,000 tested, 2.1% active; inhibition, % at 10 µM; AID 1362; in the data active = inhibition above about 58%; tested in S. cerevisiae
L major viab: reduces viability of Leishmania major promastigotes; resazurin fluorescence viability; inhibition, % at 10 µM; 200,000 tested, 9% active; AID 1063; in the data active = inhibition above about 50%;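 also: promastigotes grown with compound for 44 hours at 28 °C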
RAM network inh: blocks the yeast RAM network; S. cerevisiae dse1pr::URA3 reporter, 5-FOA growth OD615, 2 d; analog-sensitive cbk1-as2 kinase mutant strain; inhibition, % at 50 µM; 190,000 tested, 1.8% active;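 active = inhibition above a set limit, 3 SD over mean compound inhibition, cut at about 8.4% in these data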;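 also: 0% = DMSO-only wells with no growth and 100% = 10 µM 1-NA-PP1 full growth; inhibition rescues growth on 5-FOA so higher OD means more RAM inhibition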
CHOP inhibitor: CHOP inhibition in unfolded protein response; CHO-K1 CHOP-promoter luciferase, tunicamycin-induced, 15-18 h; inhibition, % at 10 µM; 220,000 tested, 3.8% active;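 active = compounds that reduced the stress-induced luciferase reporter signal by more than about 70% of percent inhibition, limit read from the data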;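 also: 0% = tunicamycin plus vehicle and 100% = wells without tunicamycin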
The depositor's hits bear a star; nt = not tested or not shown. A selection: hits, their analogues and other compounds. The true share with any hit is near 13%.

SMILES	WT yeast gro inh	L major viab	RAM network inh	CHOP inhibitor
CS(=O)(=O)N(CC(=O)Nc1cccc([N+](=O)[O-])c1)c1cccc(F)c1	-7	11	1	16
CCCCOC(=O)N/N=C/C=C/c1ccccc1	13	-5	1	-11
Cc1ccc(NCC(=O)c2ccc([N+](=O)[O-])cc2)cc1	4	1	-1	-31
CN(C)CCCOc1cccc(Oc2ccccc2)c1	-14	99*	0	-8
COc1cc2c(-c3ccc(O)cc3)nc3c(c(C)nn3-c3ccccc3)c2cc1OC	10	63*	5	65
COC(=O)c1ccc2nc(Nc3nc4c(F)cc(F)cc4s3)sc2c1	21	52*	4	92*
Cc1ccccc1-c1nnn(CC(=O)N2CCN(S(=O)(=O)c3ccc(Cl)cc3)CC2)n1	-3	53*	3	49
COc1ccc(C)cc1NC(=O)c1cc2ccccc2o1	17	7	2	71*
O=C(Nc1ccc(NC(=O)c2cccs2)cc1)c1ccc(Br)o1	8	-6	4	90*
O=C(NCc1cccnc1)c1cc(Sc2ccccc2Cl)nc2ccccc12	-29	78*	1	13
N#CC1CC(c2ccccc2)Nc2cc(Cl)ccc2N1 (stereo unspecified)	nt	nt	nt	-11
O=C1NC(=O)/C(=C\c2ccccc2OCc2cccc([N+](=O)[O-])c2)N1	-5	57*	1	56
CS(=O)(=O)N(CC(=O)N1CCN(c2ccccc2F)CC1)C1CCCCC1	-2	-3	0	2
S=C1SCN(Cc2ccccn2)CN1Cc1ccco1	19	80*	-1	-84
COc1cnc(SC)nc1Nc1ccc(C#N)cc1	nt	nt	nt	18
c1ccc(N2CCN(c3ncccn3)CC2)cc1	-23	-4	1	-6
CCCCSc1nc(C)cc(C)c1S(=O)(=O)c1ccccc1C	10	84*	3	44
O=C(O)c1cc([N+](=O)[O-])ccc1NCCO	-10	56*	5	2
NC(=O)c1c(N)sc(=S)n1-c1ccccc1	6	-3	2	32
Cc1cc(OCCOc2cccc3cccnc23)cc(C)c1Cl	nt	-2	1	75*
COC(=O)CSc1nnnn1-c1cccc2ccccc12	48	-7	0	1
COc1cc(SC)ccc1C(=O)NCCOc1ccc(F)cc1	16	58*	1	28
S=C(Nc1ccc(Cl)cc1)NC1CC2CCC(C1)N2Cc1ccccc1 (stereo unspecified)	32	100*	1	5
COCCN=C1Sc2nc3ccc(C)cc3cc2CN1Cc1ccco1	-12	60*	1	40
O=C(Nc1ccc(Cl)c(C(F)(F)F)c1)C1CCCN(S(=O)(=O)c2cnc[nH]2)C1 (stereo unspecified)	2	0	0	nt
SMILES	WT yeast gro inh	L major viab	RAM network inh	CHOP inhibitor
O=C(c1cccc(C(F)(F)F)c1)C1CCCN(C(=O)CCCn2cncn2)C1 (stereo unspecified)	-1	-5	-1	-7
Cc1cccc(/C=N/NC(=O)Cn2nnnc2N)n1	nt	nt	nt	-9
CCCCn1nnnc1NCc1cccnc1	-9	-9	0	-17
CN(C)S(=O)(=O)c1ccc(C(=O)Nc2nnc(-c3ccc4c(c3)CCCC4)o2)cc1	68*	98*	2	66
CCN1CCN(CCNC(=O)c2cn(C(C)c3ccccc3F)nn2)CC1 (stereo unspecified)	-10	-3	3	3
CC1CCCN(c2ccc(C(=O)Nc3ccc4c(c3)OCO4)cc2[N+](=O)[O-])C1 (stereo unspecified)	33	97*	5	42
Cc1ccc(-c2nnc(SCC(=O)N3CCOCC3)nc2-c2ccc(C)cc2)cc1	74*	98*	-1	-7
O=C(c1ccc(Cl)cc1)N(Cc1ccccc1F)N1C(=O)CCCC1=O	0	0	1	9
COc1ccc(OC)c(NC(=O)C(=O)NNC(=O)c2cccs2)c1	3	-6	3	6
CC(=O)Nc1ccc2nc(C)n(Cc3ccc(Cl)cc3)c(=O)c2c1	16	78*	3	6
Cc1ccc(S(=O)(=O)/N=C(\Nc2cc(C)on2)c2ccc(Cl)cc2)cc1	-18	-6	4	20
COc1ccc(C)cc1N(CC(=O)Nc1ccc2c(c1)OCCO2)S(C)(=O)=O	9	11	1	-2
O=C(c1ccc(Cl)c(Cl)c1)N1CCC(O)(CN2CCOCC2)CC1	-1	79*	0	16

Assay outcomes as filed in PubChem.
